These results are taken from PubChem BioAssay (NCI).

This is part of a sample that, as a whole, favours compounds with a hit. Of some 83,000 tested, about 20% had one in any assay.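 Interpretation: 100, growth as untreated; towards 0, rising growth inhibition; 0, no net growth; 0 to -100, cell death. Compounds scoring below 10 were considered active.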 Values without a mark were called inactive. Activity calls are given as the source filed them.

Test systems include NCI-H23 lung; NCI-H322M lung; HOP-62 NSCLC; NCI-H460 lung; HOP-92 NSCLC; A549/ATCC NSCLC; 786-0 renal; COLO 205 colon; DU-145 prostate; K-562 leukemia; MALME-3M melanoma; MDA-MB-231 breast; RXF 393 renal; SF-268 CNS; SF-295 CNS; SF-539 CNS; UACC-257 melanoma; M14 melanoma; HCT-15 colon; NCI-H522 lung.
Test in all cases: NCI-60 one-dose screen, 48 h (100 = growth as untreated, 0 = no growth, -100 = all killed)
Common to all, as to details: 10 µM unless noted

Turning to `COc1ccc(Cn2c(Br)c3c(c2-c2cc(OC)c(OC)c(OC)c2)CCc2sc(NC(C)=O)nc2-3)cc1`, the growth in the experiment with NCI-H23 lung was 66.1%; in the experiment on NCI-H322M lung, 63%; in the experiment with HOP-62 NSCLC, 60.3%; with NCI-H460 lung, 31.2%; in the experiment with HOP-92 NSCLC, 65.5%; in the experiment with A549/ATCC NSCLC, 52.8%. Also, the growth was 54.1% in the experiment with 786-0 renal; 20.8% in the experiment on COLO 205 colon; 66.7% in the experiment on DU-145 prostate; 15.4% in the experiment on K-562 leukemia; -6.05% (active) with MALME-3M melanoma; 62.6% in the experiment with MDA-MB-231 breast. The growth was 32.3% in the experiment with RXF 393 renal; 37.1% with SF-268 CNS; 3.53% (active) in the experiment on SF-295 CNS; 23.1% in the experiment with SF-539 CNS; 48% in the experiment on UACC-257 melanoma; 47.9% in the experiment on M14 melanoma. Also, the growth with HCT-15 colon was 51.9%.

For `O=C(/C=C/c1ccc(F)cc1)c1ccc(Nc2nc(NCCO)nc(Nc3ccc(Cl)cc3)n2)cc1`, the growth in the experiment on NCI-H23 lung is 89.1%; in the experiment with NCI-H322M lung, 93.1%; in the experiment with HOP-62 NSCLC it was 80.8%; in the experiment on NCI-H460 lung it was 61.6%; in the experiment on HOP-92 NSCLC it was 87.8%; with A549/ATCC NSCLC, 51.1%. The growth in the experiment on 786-0 renal was 69.8%; with DU-145 prostate, 84.6%; in the experiment with K-562 leukemia, 45.4%; in the experiment on MALME-3M melanoma, 96.6%; with MDA-MB-231 breast, 71.9%; in the experiment with RXF 393 renal it was 51.2%. In addition, the growth is 71.9% with SF-268 CNS; 91% in the experiment with SF-295 CNS; 74.4% in the experiment on SF-539 CNS; 99.5% in the experiment on UACC-257 melanoma; 83.3% in the experiment on M14 melanoma; 26.7% in the experiment with HCT-15 colon.

For the compound `COc1ccc(-c2cc(=O)c3c(OC)c4ccoc4c(/C=C/C=O)c3o2)cc1`, the growth in the experiment on NCI-H23 lung was 40.5%; in the experiment with NCI-H322M lung, 51.2%; with HOP-62 NSCLC, 15.5%; with NCI-H460 lung, 64.8%; in the experiment on HOP-92 NSCLC, 72.4%; in the experiment on A549/ATCC NSCLC, 90.7%. The growth with 786-0 renal is 82.8%; in the experiment on COLO 205 colon, 99%; in the experiment on DU-145 prostate, 24.8%; with K-562 leukemia it was 12.2%; in the experiment with MALME-3M melanoma, 24.8%; in the experiment with MDA-MB-231 breast it was 53.6%. Besides, the growth is 48.5% in the experiment on RXF 393 renal; 36.2% in the experiment on SF-268 CNS; 31.7% with SF-295 CNS; 14.8% in the experiment on SF-539 CNS; 108% with UACC-257 melanoma; 28.4% in the experiment on M14 melanoma. The growth with HCT-15 colon is -54.1% (active).

As for `COC(=O)[C@@H]1CCCN1C(=O)[C@H]1CCCN1C(=O)[C@@H](Cc1c[nH]c2ccccc12)NC(=S)Nc1cc(C(F)(F)F)cc(C(F)(F)F)c1`, the growth was 63.8% with NCI-H23 lung; 38.8% with NCI-H322M lung; 65.2% in the experiment with HOP-62 NSCLC; 16.2% in the experiment with NCI-H460 lung; 80.9% in the experiment with HOP-92 NSCLC; 28.4% in the experiment on A549/ATCC NSCLC. The growth is 52.5% in the experiment with 786-0 renal; 22% in the experiment on COLO 205 colon; 57.7% with DU-145 prostate; 27.6% in the experiment on K-562 leukemia; 71.1% in the experiment on MALME-3M melanoma; 25.4% in the experiment with MDA-MB-231 breast. In addition, the growth in the experiment with RXF 393 renal was 48.5%; in the experiment on SF-268 CNS, 38%; with SF-295 CNS, -52.2% (active); in the experiment on SF-539 CNS, 62%; in the experiment with UACC-257 melanoma it was 69.5%; in the experiment with M14 melanoma, 39.8%. Moreover, the growth in the experiment with HCT-15 colon was 43.5%.

As for `Oc1c(C(Nc2ccccn2)c2cccc(Oc3ccccc3)c2)ccc2cccnc12` (stereo unspecified), the growth was -73.3% (active) with NCI-H23 lung; -94.4% (active) in the experiment with NCI-H322M lung; -95.7% (active) with HOP-62 NSCLC; -86.9% (active) in the experiment with HOP-92 NSCLC; -84.7% (active) in the experiment with NCI-H522 lung; -81.8% (active) with A549/ATCC NSCLC. Also, the growth in the experiment on 786-0 renal is -81.4% (active); in the experiment on COLO 205 colon it was -90.8% (active); in the experiment with DU-145 prostate, -96% (active); in the experiment on K-562 leukemia it was -64.1% (active); in the experiment with MALME-3M melanoma, -74.8% (active); with MDA-MB-231 breast it was -89.3% (active). The growth with RXF 393 renal was -92% (active); with SF-268 CNS it was -86.7% (active); in the experiment on SF-295 CNS, -86.9% (active); with SF-539 CNS, -93.1% (active); in the experiment with UACC-257 melanoma, -77.1% (active); in the experiment on M14 melanoma it was -68.6% (active). In the experiment with HCT-15 colon, the growth is -57.6% (active).

For `O=C(c1nc2ccccc2[nH]1)C1C(c2cccc([N+](=O)[O-])c2)C2CC3CCCCC3N2[C@@]12C(=O)Nc1cc(Cl)ccc12` (stereo partly specified), the growth in the experiment on NCI-H23 lung was 37.3%; with NCI-H322M lung, 42.2%; in the experiment with HOP-62 NSCLC it was 48.1%; in the experiment with HOP-92 NSCLC it was 16.9%; in the experiment with NCI-H522 lung, 52.4%; in the experiment on A549/ATCC NSCLC it was 17.8%. Moreover, the growth was 25.6% in the experiment with 786-0 renal; 12.6% in the experiment with COLO 205 colon; 27% with DU-145 prostate; 24.2% in the experiment with K-562 leukemia; 29.3% in the experiment with MALME-3M melanoma; 18.6% in the experiment with MDA-MB-231 breast. Also, the growth is -52.5% (active) in the experiment on RXF 393 renal; 39.9% in the experiment on SF-268 CNS; 24.8% in the experiment with SF-295 CNS; 48.4% in the experiment on SF-539 CNS; 43.5% in the experiment with UACC-257 melanoma; 21.5% in the experiment with M14 melanoma. For the same compound, the growth in the experiment on HCT-15 colon is 20.9%.

For the compound `COc1ccc(CCN2CCC(CN(C)Cc3cnn(-c4ccccc4)c3)CC2)cc1`, the growth with NCI-H23 lung is 31.9%; in the experiment on NCI-H322M lung, 46.4%; in the experiment with HOP-62 NSCLC, 30%; in the experiment on HOP-92 NSCLC it was 37.3%; with NCI-H522 lung, 43.7%; with A549/ATCC NSCLC, 4.78% (active). For the same compound, the growth in the experiment with 786-0 renal is 25.6%; with COLO 205 colon, 30.1%; in the experiment on DU-145 prostate, 28.6%; in the experiment with K-562 leukemia, 10.4%; with MALME-3M melanoma, 18.4%; with MDA-MB-231 breast it was 21.6%. The growth was 35% in the experiment with RXF 393 renal; 21% in the experiment on SF-268 CNS; 47.5% in the experiment on SF-295 CNS; 19.7% in the experiment with SF-539 CNS; 19.1% in the experiment with UACC-257 melanoma; -19.2% (active) with M14 melanoma. Also, the growth in the experiment with HCT-15 colon is 26.2%.

Regarding `Cc1cc(OC(=O)c2ccc([N+](=O)[O-])cc2)nc2[nH]c(=O)sc12`, the growth is 103% in the experiment with NCI-H23 lung; 110% in the experiment on NCI-H322M lung; 111% in the experiment on HOP-62 NSCLC; 105% with HOP-92 NSCLC; 96.8% in the experiment with NCI-H522 lung; 103% in the experiment with A549/ATCC NSCLC. For the same compound, the growth is 104% with 786-0 renal; 116% in the experiment with COLO 205 colon; 111% with DU-145 prostate; 102% in the experiment on K-562 leukemia; 107% in the experiment on MALME-3M melanoma; 103% with MDA-MB-231 breast. In addition, the growth with RXF 393 renal is 108%; with SF-268 CNS, 97.5%; in the experiment on SF-295 CNS, 103%; with SF-539 CNS it was 98.5%; in the experiment on UACC-257 melanoma it was 104%; in the experiment with M14 melanoma, 102%. The growth in the experiment on HCT-15 colon was 103%.
